Screens: PubChem BioAssay, Buhrlage Lab, Dana-Farber Cancer Institute and Novartis Institutes for BioMedical Research (Cambridge, Mass)
USP28 block – inhibitors of human USP28 deubiquitinase. Ubiquitin carboxyl-terminal hydrolase 28 (Homo sapiens), Q96RU2. purified USP28, Ub-rhodamine cleavage fluorescence, 30 min. inhibition, % at 25 µM. 47,000 tested, 3% active. AID 1645857, 2021
USP17 inh – inhibitors of human USP17 deubiquitinase; Ubiquitin carboxyl-terminal hydrolase 17-like protein 5 (Homo sapiens), A8MUK1; purified USP17, Ub-rhodamine cleavage fluorescence, 3 h; inhibition, % at 50 µM; 47,000 tested, 6.5% active
Target sequence (A8MUK1 whole entry, looked up): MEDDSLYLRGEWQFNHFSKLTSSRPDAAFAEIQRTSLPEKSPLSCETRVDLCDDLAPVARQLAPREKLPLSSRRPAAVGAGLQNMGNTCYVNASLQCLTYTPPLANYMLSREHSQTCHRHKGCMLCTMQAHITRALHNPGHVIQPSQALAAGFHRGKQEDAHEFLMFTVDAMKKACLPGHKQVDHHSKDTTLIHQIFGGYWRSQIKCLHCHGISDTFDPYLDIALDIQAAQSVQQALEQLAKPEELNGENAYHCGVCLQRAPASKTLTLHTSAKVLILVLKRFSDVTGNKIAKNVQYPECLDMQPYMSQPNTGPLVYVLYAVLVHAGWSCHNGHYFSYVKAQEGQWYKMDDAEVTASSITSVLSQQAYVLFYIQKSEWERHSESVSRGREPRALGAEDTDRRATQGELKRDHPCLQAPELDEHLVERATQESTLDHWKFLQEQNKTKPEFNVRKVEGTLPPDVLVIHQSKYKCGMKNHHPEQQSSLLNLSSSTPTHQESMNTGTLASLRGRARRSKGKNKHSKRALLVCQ
USP30 block – inhibitors of human USP30 deubiquitinase | inhibition, % at 25 µM | Ubiquitin carboxyl-terminal hydrolase 30 (Homo sapiens), Q70CQ3 | 47,000 tested, 5.3% active | purified USP30, Ub-rhodamine cleavage fluorescence
USP8 block – inhibitors of human USP8 deubiquitinase | inhibition, % at 20 µM | purified USP8, Ub-rhodamine cleavage fluorescence, 30 min | Ubiquitin carboxyl-terminal hydrolase 8 (Homo sapiens), P40818 | 47,000 tested, 4.2% active
USP10 inh – inhibitors of human USP10 deubiquitinase; Ubiquitin carboxyl-terminal hydrolase 10 (Homo sapiens), Q14694; purified USP10, Ub-rhodamine fluorescence, 60 min; 47,000 tested, 1.1% active; AID 1645856, 2021; inhibition, % at 20 µM
* hit, by the source's call. Hits are enriched below; roughly 14% of the tested compounds scored in any of these assays. Cut-off read from the data, not from the text of the source: active = inhibition above about 30%; inactive = the rest.

Screening COc1cc(CCC(=O)N(C)C(c2ccccc2)c2ccccc2)cc(OC)c1OC returned USP28 block 4, USP17 inh 5, USP30 block 0, USP8 block 1 and USP10 inh 3.
For CCc1csc(-c2cn(CC(=O)Nc3cc(C)ccc3C)cn2)n1 the results were USP28 block -2, USP17 inh 49*, USP30 block -66, USP8 block 39* and USP10 inh 5.
For Cc1c(CNC(=O)c2ccccc2Cl)c(-n2cccc2)n(Cc2ccccc2)c1C the results were USP28 block -43, USP17 inh -54, USP30 block -139, USP8 block -119 and USP10 inh -7.
CC(C)OC(=O)c1cc2c(ccn2C)n1CC(=O)N(Cc1ccccc1)c1ccc(F)cc1 was read as USP28 block -14, USP17 inh 21, USP30 block -199, USP8 block 56* and USP10 inh -8.
O=S(=O)(c1ccc(-c2ccc(Cl)cc2Cl)cc1)C1CCNCC1 was read as USP28 block 44*, USP17 inh 7, USP30 block 45*, USP8 block -3 and USP10 inh -1.
`Cc1nn(-c2ccccc2)cc1-c1noc(C(=O)NCc2ccccn2)n1` gave USP28 block 10, USP17 inh 12, USP30 block 26, USP8 block 19 and USP10 inh 2.
Screening CN(C)C(=O)CSC1=Nc2c(cnn2-c2cccc(Cl)c2)C2=NCCCN12 returned USP28 block 14, USP17 inh -26, USP30 block 24, USP8 block 9 and USP10 inh 2.
Screening COc1ccc2c(c1)CCc1c-2n[nH]c1C(=O)N1CCN(c2ncccn2)CC1 returned USP28 block -2, USP17 inh 0, USP30 block -1, USP8 block -30 and USP10 inh 0.
`CC(=O)NC(Cc1ccccc1)C(=O)NC1CCN(c2nc(C)cc(C)c2C#N)CC1` (centres undefined) gave USP28 block -7, USP17 inh -14, USP30 block -28, USP8 block -5 and USP10 inh -8.
CCN(CC)c1c(S(=O)(=O)c2ccc(C)cc2)cnc2ccccc12 was read as USP28 block 20, USP17 inh 19, USP30 block 18, USP8 block 21 and USP10 inh 4.
Screening Cc1cccc(NC(=O)c2ccc3noc(-c4ccc(F)cc4)c3c2)c1 returned USP28 block -21, USP17 inh -17, USP30 block -41, USP8 block -8 and USP10 inh 3.
For CCc1ccc2[nH]c(=O)c(CN(CCc3ccc(OC)c(OC)c3)C(=O)Nc3ccccc3)cc2c1 the results were USP28 block 23, USP17 inh 44*, USP30 block 54*, USP8 block 3 and USP10 inh 11.
For O=C(CN1C(=O)c2cccc3cccc1c23)NCCSCc1ccc(Cl)c(Cl)c1 the results were USP28 block -2, USP17 inh -3, USP30 block 0, USP8 block 53* and USP10 inh 40*.
Screening CN(C)S(=O)(=O)c1ccc(C(=O)Nc2c(C#N)oc3ccccc23)cc1 returned USP28 block 27, USP17 inh 51*, USP30 block 26, USP8 block 0 and USP10 inh 11.
Screening CCOC(=O)c1cnc2c(cnn2C)c1NCc1ccc(OC)cc1 returned USP28 block 2, USP17 inh 8, USP30 block 0, USP8 block 0 and USP10 inh 1.
Screening CCOC(=O)C1=C(CN2CCN(c3ccc(F)cc3)CC2)NC(=O)NC1c1ccc(OC)cc1 (centres undefined) returned USP28 block -2, USP17 inh 36*, USP30 block 34*, USP8 block -4 and USP10 inh 0.
Screening O=C(c1cc(-c2ccc(Cl)cc2)n[nH]1)N1CCN(c2ccccn2)CC1 returned USP28 block 13, USP17 inh 45*, USP30 block 43*, USP8 block 66* and USP10 inh 23.
CC(=O)Nc1ccc(NC(=O)c2ccccc2-c2nc(-c3cccc(C)c3)no2)cc1 was read as USP28 block -20, USP17 inh -14, USP30 block -36, USP8 block -66 and USP10 inh -1.
For O=C(Nc1ccc(OCC(=O)N2CCOCC2)cc1)c1ccc2c(c1)OCO2 the results were USP28 block 37*, USP17 inh 15, USP30 block 24, USP8 block -2 and USP10 inh 0.
CC(C)CCn1c(=O)c2ccccc2n2c(CCC(=O)NCCN3CCCC3)nnc12 was read as USP28 block -4, USP17 inh -13, USP30 block -55, USP8 block -12 and USP10 inh -3.
CS(=O)(=O)N1CCN(c2ccccc2NC(=O)COc2ccc(Br)cc2)CC1 was read as USP17 inh 93*, USP8 block 92* and USP10 inh 72*.
For Cc1cc(C)c2cc(C(=O)NC3CCN(Cc4ccccc4)CC3)[nH]c2c1 the results were USP28 block 14, USP17 inh 23, USP30 block 67*, USP8 block 24 and USP10 inh 2.
For Cc1cccc(Nc2nc(N3CCCCC3)nc(N3CCCCC3)n2)c1 the results were USP28 block 7, USP17 inh 0, USP30 block 30*, USP8 block 18 and USP10 inh 5.
Screening COC(=O)C12Oc3cc4c(c(O)c3C(O)=C1C(=O)CCC2O)C1C=CC2(C4)C(=O)c3cc(C)cc(O)c3C(O)=C2C1=O (centres undefined) returned USP28 block 30, USP17 inh 48*, USP30 block -63, USP8 block -59 and USP10 inh -10.
For O=C(c1ccc2c(c1)N(Cc1ccccc1F)C(=O)c1ccccc1S2(=O)=O)N1CCN(C(=O)c2ccco2)CC1 the results were USP28 block 6, USP17 inh 38*, USP30 block 29, USP8 block 13 and USP10 inh 3.
`O=C1NC2(CCN(S(=O)(=O)c3ccc(F)c(Cl)c3)CC2)Nc2ccccc21` gave USP28 block -7, USP17 inh 50*, USP30 block -2, USP8 block 4 and USP10 inh 2.
`Cc1nc2nc(C(c3ccccc3)c3ccccc3)[nH]n2c(=O)c1Cc1ccccc1` gave USP28 block 21, USP17 inh 45*, USP30 block 20, USP8 block 27 and USP10 inh 34*.
Screening O=C(Cc1ccc(Cl)cc1)NCc1csc(-c2ccccc2)n1 returned USP28 block -4, USP17 inh -3, USP30 block 0, USP8 block -6 and USP10 inh 0.
